Whole data set: some 33,000 sequences, median “E-score (-0.5 to 0.5)” near -0.012, cut for the highest 2% near 0.27. The entries come from a sample that favours the highest values as a whole.
Biological target: T1, Vhr1 (UniProt P40522)
T1 sequence: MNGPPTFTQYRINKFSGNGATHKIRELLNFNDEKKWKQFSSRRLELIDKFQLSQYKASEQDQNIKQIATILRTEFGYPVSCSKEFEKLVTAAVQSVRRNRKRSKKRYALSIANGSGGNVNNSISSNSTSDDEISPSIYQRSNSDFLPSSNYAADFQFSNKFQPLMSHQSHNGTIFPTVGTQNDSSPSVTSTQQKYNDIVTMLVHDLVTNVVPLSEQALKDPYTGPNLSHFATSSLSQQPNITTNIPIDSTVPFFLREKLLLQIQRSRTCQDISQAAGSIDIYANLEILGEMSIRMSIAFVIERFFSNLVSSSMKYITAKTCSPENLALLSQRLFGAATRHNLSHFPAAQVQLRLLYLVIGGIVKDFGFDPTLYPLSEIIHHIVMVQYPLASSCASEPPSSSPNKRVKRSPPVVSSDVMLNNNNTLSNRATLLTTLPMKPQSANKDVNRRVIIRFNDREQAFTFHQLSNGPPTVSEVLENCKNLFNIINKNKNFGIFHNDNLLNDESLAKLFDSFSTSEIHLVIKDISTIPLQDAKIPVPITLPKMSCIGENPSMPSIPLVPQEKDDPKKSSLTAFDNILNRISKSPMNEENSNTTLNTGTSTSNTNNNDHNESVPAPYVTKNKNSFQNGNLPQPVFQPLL
Test: PBM E-score (8-mer binding enrichment) (E-score (-0.5 to 0.5)); higher = stronger / more preferred TF binding
Conditions: protein concentration: 200 nM; construct: GST-full length
Method: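 Universal 'all 10-mer' protein binding microarrays (Agilent AMADID 015681) probed with GST-tagged S. cerevisiae TFs (full-length or DBD) made by in vitro transcription/translation (PURExpress), about 100-200 nM. Bound TF was detected with fluorescent anti-GST. Each ungapped 8-mer (which stands for itself and its reverse complement) is scored by the PBM enrichment score (E-score), a modified Wilcoxon-Mann-Whitney statistic from -0.5 to +0.5, computed with the Universal PBM Analysis Suite. Scale: above 0.35 generally sequence-specific binding.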

Sequence	PBM E-score
ACGTTATG	-0.0459
ATTCGGCC	0.0234
CCGTGGCG	0.189
AGGAGTGA	0.00535
ACATGAGG	-0.0901
CCGATTTC	-0.129
CCTATCAA	-0.182
GGTGAGGA	0.00616
ATGTCTCC	0.175
CCGTTACG	-0.0486
GCTAGTCC	-0.158
ACCGATGA	0.00055
GCTCTCAA	-0.0323
ACCTTCTG	0.167
ACTTTGAG	0.0115
GACTCAAA	0.266
ACTGTTGG	0.034
AGTCAAGG	0.196
CCGAATCA	0.288
CCCAACTC	0.134
GCGAATCC	0.0147
AATCGTGT	0.0868
ATCTGATA	0.0202
ACTATATA	0.274
CGAACCAG	0.0659

Sequence	PBM E-score
CGTACTCA	0.283
AGGTGTGC	0.163
ATTGTGAA	-0.0037
ACCCTAAT	-0.0655
CCGGTGGC	-0.0116
CTGCCCCA	0.0236
CCCGACCC	0.123
CGTCCCAC	0.0371
CGCTCCCC	-0.16
CAATCACC	0.238
CACGGTGA	0.106
GTGGCTTA	-0.111
CTTAACCC	-0.213
CAATCAGG	0.0706
CCACTCAA	0.133
AGAGTATC	-0.0198
GACTATGC	0.233
AGTACACA	0.284
AGAGACTG	0.0515
CTAATATA	-0.0362
GGAATACA	0.0161
CATGCTGA	0.275
GATTCAGC	0.149
GCACTTTA	-0.249
ACTCATAC	0.284

Sequence	PBM E-score
AATTTAGG	0.0535
ATAGCGCC	0.0931
AGATGACC	-0.0573
ATTCATGC	0.21
GAATCACC	0.392
AGTCAGTC	0.214
CACGTGAC	0.108
GCCTTGAC	-0.167
GCCCACCA	-0.125
AACATCTA	-0.152
ATAACTCG	0.0214
ATCCAATA	0.135
CCCTTAAC	-0.168
CCCCATGA	0.0682
GAACTAGC	-0.118
CATCGATG	0.302
ATCACACC	0.288
AAGTCATG	0.41
CAGGGGCC	-0.184
ACATAGTA	0.188
ACAGAGTC	0.296
ATTAGCTA	0.0108
GCGACTTA	-0.104
CCTCAGTA	-0.106
ACATAGTC	0.272

Sequence	PBM E-score
CCTTCCCC	0.0876
CGAGTCTA	-0.0817
CAACAATG	0.168
AGAATCCT	-0.231
GACTCGTA	0.327
CCATATCA	0.0898
GCGTGGCA	-0.22
AATCTCTC	-0.0867
GTGGTAAC	-0.0602
GTCCGGAC	0.273
GTACCCGA	-0.161
CACAGACC	0.307
AACTCATC	0.209
GAGTGCGC	-0.0251
GTGCGAAC	-0.037
CACGACTA	0.209
CAACCTCC	0.0131
AACGACGC	-0.0318
GCTCACCC	0.265
ACTGACAC	0.0369
TTGGTAAA	-0.12
CACACACA	0.276
CACTCCGC	0.144
TAAAGCAA	-0.0681
GCTGATGA	0.185

Sequence	PBM E-score
TATCATGA	0.189
AATATCAA	0.0811
CGTAATCC	-0.104
CCCAATAG	-0.0738
CCGCTAGC	-0.266
ACCTGACC	0.11
GACTATAC	0.322
CGCGGCTC	0.278
CACAGCCG	0.281
GGTGCACA	0.0381
ACTCAGCC	0.151
CTCACGCC	0.239
GTTTGTGA	-0.0971
TCTGGTCA	0.0764
TATCAACA	0.172
CCGGCCGC	-0.048
CAGTCGCA	0.0715
TACTCGCA	0.263
AACCAATG	0.209
AGTCAGCC	0.402
CACACAGC	0.307
AGGAGTTG	-0.00747
GTCTGTGA	0.235
AGTGACTA	0.367
CTTTCACC	-0.204

Sequence	PBM E-score
CAATGGTC	0.115
ATGACTGG	0.298
TGAGTCAA	0.419
ATGCAGTC	0.184
ACGGTCAC	-0.0582
CCTGACAC	0.188
AAGTACTC	0.0478
AACTATAC	0.114
CAGCAGCG	-0.0154
CTTATACC	-0.0429
CGTCATAG	-0.155
AATCACAT	0.17
ACTCGCGG	0.209
CGCGGGAA	0.105
ACACGACA	0.0664
CCGACTGC	0.126
GGCGGGGA	0.409
ACTCAACG	0.171
CTCTAGCC	-0.167
AAGACTCA	0.317
GCTCATGA	0.16
AGTCAGAG	0.386
CGGCGGGC	0.221
AGACACAT	0.0642
AGTCATGA	0.466

Sequence	PBM E-score
ACCAACAG	0.046
AACTGCTG	-0.0272
ACACTATG	0.292
GTTGAAAC	-0.0891
CACACCTC	0.285
CGAGCTCC	-0.102
ACTATGTA	0.207
CCTCACCC	0.0394
GCTAGCCA	-0.17
ATAGGGTC	0.197
AGCCGCGG	0.178
CACAGCCC	-0.0755
GCCGGCCA	-0.136
GATCACGC	0.193
TACTATGA	0.317
GTCACGTA	0.13
CGTACCCA	0.16
ACTTATAT	0.199
CTAAGAAA	-0.112
GAAGAATC	-0.1
CAACAATC	0.273
CTTGATTC	0.214
